According to PubChem BioAssay (NCATS):
Results filed as inconclusive are left out. The source made the active and inactive calls. Unless noted, calls come from the whole dose curve; as a rule, active = well fitted curve in the direction sought with a large enough effect; inconclusive = small, poorly fitted or top-dose-only effect, or another doubt; inactive = no such curve, though single readings can be large; an effect the other way counts as inactive or inconclusive.

Tests used:
[1] = qHTS for Inhibitors of Plasmodium falciparum (DD2) proliferation (AID 504314);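 note: parasite DNA measured by SYBR Green fluorescence after red cell lysis; plate controls were DMSO vehicle for no effect and artemisinin wells for full effect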
Procedure, shortened: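 Erythrocytes infected with P. falciparum Dd2 (0.3% parasitemia, 2.5% hematocrit) exposed to compound 72 h at 37C, 5% CO2. Parasite DNA quantified by SYBR Green fluorescence after saponin/Triton lysis overnight; normalized to 0.29 uM artemisinin and DMSO.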

[2] = qHTS for Inhibitors of Plasmodium falciparum (GB4) proliferation (AID 504315);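 note: 0% = DMSO vehicle and -100% = 0.29 µM artemisinin control; nearly all actives have a fitted effect of over 50% in size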
Procedure, shortened: (§1)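 Erythrocytes infected with P. falciparum line (0.3% parasitemia, 2.5% hematocrit final) incubated with compounds 72 h at 37 °C, 5% CO2; SYBR Green lysis buffer added, fluorescence read next day. Normalized to 0.29 uM artemisinin and DMSO.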

[3] = qHTS for Inhibitors of Plasmodium falciparum (7G8) proliferation (AID 504316);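 note: series mostly up to about 6.7 µM; 0% = DMSO vehicle and -100% = 0.29 µM artemisinin full kill; nearly all actives have a fitted effect of over 65% in size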
Procedure, shortened: as §1

[4] = qHTS for Inhibitors of Plasmodium falciparum (HB3) proliferation (AID 504318);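 note: 0% = DMSO vehicle and -100% = artemisinin control; nearly all actives have a fitted effect of over 60% in size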
Procedure, shortened: as §1

[5] = qHTS for Inhibitors of Plasmodium falciparum (CP250) proliferation (AID 504320);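 note: plate controls were DMSO vehicle for no effect and 0.29 µM artemisinin control for full effect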
Procedure, shortened: as §1

[6] = target: Atrial natriuretic peptide receptor 1 (Homo sapiens) (UniProt P16066); test: Natriuretic polypeptide receptor (hNpr1) antagonism - Pilot CMLD screen (AID 1347052; calls by dose curve;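 note: HEK293 cells with hNpr1 stimulated by hNppA peptide at 0.1 nM; cGMP level read as GloSensor luciferase luminescence after agonist stimulation; series mostly up to about 9.2 µM; % is set by controls: 0 for no effect and ±100 for the full control effect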)
Atrial natriuretic peptide receptor 1 (Homo sapiens), sequence (P16066 whole entry, looked up): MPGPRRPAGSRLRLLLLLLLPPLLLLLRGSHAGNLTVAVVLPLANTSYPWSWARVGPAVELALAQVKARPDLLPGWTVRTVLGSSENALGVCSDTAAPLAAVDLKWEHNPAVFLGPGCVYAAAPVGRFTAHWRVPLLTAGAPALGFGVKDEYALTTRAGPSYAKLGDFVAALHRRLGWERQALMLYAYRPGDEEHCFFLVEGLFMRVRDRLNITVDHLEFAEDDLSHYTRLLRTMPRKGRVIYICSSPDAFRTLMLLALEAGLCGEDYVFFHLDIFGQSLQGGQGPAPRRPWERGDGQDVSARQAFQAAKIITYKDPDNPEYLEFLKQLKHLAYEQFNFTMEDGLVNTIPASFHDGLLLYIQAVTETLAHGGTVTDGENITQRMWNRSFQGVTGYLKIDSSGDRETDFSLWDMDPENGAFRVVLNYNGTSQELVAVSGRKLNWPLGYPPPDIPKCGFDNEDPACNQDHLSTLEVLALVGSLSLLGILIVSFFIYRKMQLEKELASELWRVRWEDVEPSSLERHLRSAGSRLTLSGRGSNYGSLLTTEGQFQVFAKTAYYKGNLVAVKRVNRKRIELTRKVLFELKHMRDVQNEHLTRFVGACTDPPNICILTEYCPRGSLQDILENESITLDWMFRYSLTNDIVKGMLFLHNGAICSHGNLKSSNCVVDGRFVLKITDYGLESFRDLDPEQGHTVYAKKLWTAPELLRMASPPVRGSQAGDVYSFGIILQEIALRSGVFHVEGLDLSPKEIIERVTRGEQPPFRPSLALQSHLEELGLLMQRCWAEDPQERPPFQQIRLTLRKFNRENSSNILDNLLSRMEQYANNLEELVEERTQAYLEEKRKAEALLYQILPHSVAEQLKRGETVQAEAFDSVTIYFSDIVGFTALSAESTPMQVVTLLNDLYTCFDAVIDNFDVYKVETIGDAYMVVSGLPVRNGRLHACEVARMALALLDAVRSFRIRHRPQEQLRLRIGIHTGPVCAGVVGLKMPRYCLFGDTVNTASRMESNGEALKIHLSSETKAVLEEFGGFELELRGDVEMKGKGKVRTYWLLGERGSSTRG

CCCC=CC1C(=O)[C@@H]2O[C@H]2C2(OCC(CC)(CC)CO2)C1CO (stereo partly specified)
inactive: Potency [1] | Potency [2] | Potency [3] | Potency [4] | Potency [5] | Potency [6]

C=CC[C@@](C(C)=O)(C(=O)OC)[C@@H](NC(=O)OC(C)(C)C)c1ccccc1
inactive: Potency [1] | Potency [2] | Potency [3] | Potency [4] | Potency [5] | Potency [6]

COCCN1C(=O)NC(c2cccc(C(F)(F)F)c2)C(C(C)=O)=C1C (stereo unspecified)
inactive: Potency [1] | Potency [2] | Potency [3] | Potency [4] | Potency [5] | Potency [6]

C=C(C)CO[C@H]1C=C[C@@H](c2ccccc2)O[C@H]1CO
inactive: Potency [1] | Potency [2] | Potency [3] | Potency [4] | Potency [5] | Potency [6]

CCOC(=O)CN1C(=O)[C@@]2(C[C@@H](C)C[C@@H](C)O2)c2ccccc21
inactive: Potency [1] | Potency [2] | Potency [3] | Potency [4] | Potency [5] | Potency [6]

COC(=O)[C@H]1[C@@H](c2cccc(C(F)(F)F)c2)NC(=O)N(Cc2ccccc2)[C@@H]1C
inactive: Potency [1] | Potency [2] | Potency [3] | Potency [4] | Potency [5] | Potency [6]

C[C@H]1[C@H](O)[C@@H](N=[N+]=[N-])CCO[C@H]1c1ccccc1
inactive: Potency [1] | Potency [2] | Potency [3] | Potency [4] | Potency [5] | Potency [6]

CCCC[C@H]1CN2[C@H](c3ccc(Br)cc3)[C@H](C)CC[C@H]2C(=O)O1
inactive: Potency [1] | Potency [2] | Potency [3] | Potency [4] | Potency [5] | Potency [6]

O=C(C=Cc1ccccc1)c1ccccc1O
inactive: Potency [1] | Potency [2] | Potency [3] | Potency [4] | Potency [5] | Potency [6]

CC(=O)C1=CN(CCC=Cc2ccccc2)C(=O)NC1c1ccccc1 (stereo unspecified)
inactive: Potency [1] | Potency [2] | Potency [3] | Potency [4] | Potency [5] | Potency [6]

COC(=O)CCC(=O)OC1(C)C(=O)C=C2C=C(C3CC3)N(Cc3ccc4c(c3)OCO4)C=C2C1=O (stereo unspecified)
inactive: activity, negative = inhibition [1] -0.0348% [at 1.12 µM] | Potency [2] | Potency [3] | Potency [4] | Potency [5] | Potency [6]

COC(=O)N[C@@H](c1cccc(C)c1)[C@@H](C)[N+](=O)[O-]
inactive: Potency [1] | Potency [2] | Potency [3] | Potency [4] | Potency [5] | Potency [6]

COC(=O)C1=C(C(=O)OC)[C@@H]2N(C)c3ccccc3[C@@]23C[C@@H](C(=O)OC)N(C(=O)NCCBr)C3=N1
inactive: Potency [1] | Potency [2] | Potency [3] | Potency [4] | Potency [5] | Potency [6]

C#C[C@@H]1C=C[C@H](Oc2ccc(OC)cc2)[C@H](CO)O1
inactive: Potency [1] | Potency [2] | Potency [3] | Potency [4] | Potency [5] | Potency [6]

CC(=O)C1=C(C)N(Cc2ccccc2)C(=O)NC1c1cccs1 (stereo unspecified)
inactive: Potency [1] | Potency [2] | Potency [3] | Potency [4] | Potency [5] | Potency [6]

CC(=O)OC[C@H]1O[C@H](c2ccc(C(C)=O)cc2)C=C[C@H]1OC(C)=O
inactive: Potency [1] | Potency [2] | Potency [3] | Potency [4] | Potency [5] | Potency [6]

CCN1C(=O)NC(c2cccc(F)c2)C(C(C)=O)=C1C (stereo unspecified)
inactive: Potency [1] | Potency [2] | Potency [3] | Potency [4] | Potency [5] | Potency [6]

CCN1C(=NCc2ccco2)N[C@@H](CCc2ccccc2)[C@H](C(=O)OC)[C@H]1C
inactive: Potency [1] | Potency [2] | Potency [3] | Potency [4] | Potency [5] | Potency [6]

CC#CCN1C(=O)NC(c2ccccc2)C(C(=O)OC)=C1C (stereo unspecified)
inactive: Potency [1] | Potency [2] | Potency [3] | Potency [4] | Potency [5] | Potency [6]

CC=CCCN1C=C(C(=O)OCC)C(c2ccccc2)NC1=O (stereo unspecified)
inactive: Potency [1] | Potency [2] | Potency [3] | Potency [4] | Potency [5] | Potency [6]

C=C(C(=O)OCC)C(=O)c1ccccc1
inactive: Potency [1] | Potency [2] | Potency [3] | Potency [4] | Potency [5] | Potency [6]

CCOC(=O)N1C2=NC(C(=O)OC)=C(C(=O)OC)[C@@H]3N(C)c4ccccc4[C@]23C[C@H]1C(=O)OC
inactive: Potency [1] | Potency [2] | Potency [3] | Potency [4] | Potency [5] | Potency [6]

COC1=C[C@H](C(=O)NCCNC(C)=O)[C@H](C)[C@@H](c2ccccc2)CC1=O
inactive: Potency [1] | Potency [2] | Potency [3] | Potency [4] | Potency [5] | Potency [6]

C=CCN1c2ccccc2[C@]23C[C@@H](C(=O)OC)N(C(=O)OCC)C2=NC(C(=O)OC)=C(C(=O)OC)[C@H]13
inactive: Potency [1] | Potency [2] | Potency [3] | Potency [4] | Potency [5] | Potency [6]

C[C@H]1[C@@H]2O[C@H]2CCO[C@H]1c1cccc(Br)c1
inactive: Potency [1] | Potency [2] | Potency [3] | Potency [4] | Potency [5] | Potency [6]

CCCC[C@]12Cc3cc(C#N)ccc3[C@H](O1)c1c(c3ccccc3oc1=O)O2
inactive: Potency [1] | Potency [2] | Potency [3] | Potency [4] | Potency [5] | Potency [6]
